# In PubChem BioAssay (NCI):
# “And” between values parts separate entries of the source, which are not always exact repeats. Equal values may be shown once. About 83,000 compounds went through this panel and 20% of them were active in at least one assay; those are over-represented in the sample as a whole.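 A percent growth of 40 corresponds to 60% growth inhibition; 0 means no net growth; -100 means all cells died. Active threshold: below 10.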 The source made the active and inactive calls.
# System: HL-60(TB) leukemia
# Experiment: NCI-60 one-dose screen, 48 h (100 = growth as untreated, 0 = no growth, -100 = all killed)
# Conditions: 10 µM unless noted
row,SMILES,growth
1,Cc1nc2ncnc(Cl)c2[nH]1,75.4% (inactive)
2,O=C(OCc1ccc2c(Cl)cc(Cl)c(O)c2n1)N1CCN(C(=O)c2cc3cc(F)ccc3[nH]2)CC1,-49.4% (active)
3,C=C1C(=O)O[C@H]2[C@H]1CC/C(COC(=O)/C=C/C(=O)NCc1ccc(Cn3c(=O)sn(-c4ccccc4)c3=O)cc1)=C\CC[C@@]1(C)O[C@@H]21,-54.7% (active)
4,CC(C)(C)n1cc(-c2ccnc(NCCNS(=O)(=O)c3cccc4ccccc34)c2)c(-c2cccc(F)c2)n1,-52.3% (active)
5,COCCn1cc(-c2nc(-c3cc4cccnc4n3CCOC)cs2)c2cc(OC)ccc21,95.6% (inactive)
6,NC(=O)c1ccc[n+]([C@@H]2O[C@H](COP(=O)([O-])OP(=O)(O)OC[C@H]3O[C@@H](n4cnc5c(N)ncnc54)[C@H](O)[C@@H]3O)[C@@H](O)[C@H]2O)c1,109% (inactive)
7,CCCOCC(O)CNCCN (stereo unspecified),99.8% (inactive)
8,Clc1ccc(C2=NN(c3ccccc3)[C@H](c3cn(-c4ccccc4)nc3-c3ccccc3)C2)cc1,116% (inactive)
9,N/N=C(\C(=N\N)c1ccccc1)c1ccccc1,84.7% (inactive)
10,CS(=O)(=O)c1cccc(-c2c(-c3cccc(OS(N)(=O)=O)c3)nc3sccn23)c1,102% (inactive)
11,O=C(/C=C/c1ccccc1)c1cccc(O)c1,72.1% (inactive)
12,O=C(c1ccccc1)C(CN1CCCCC1)c1ccccc1 (stereo unspecified),-43.7% (active)
13,O=C1c2cccc3cccc(c23)C(=O)N1Nc1nc(NC2CCCCC2)nc(N2CCOCC2)n1,101% (inactive)
14,O=C1CC(N2C(=O)/C(=C/C(Cl)=C\c3ccc([N+](=O)[O-])cc3)SC2=S)C(=O)N1c1ccc(Cl)cc1 (stereo unspecified),21.3% (inactive)
15,COc1ccccc1OC(=O)Oc1ccccc1OC,101% (inactive) and 98.4% (inactive)
16,CCCCCN1C=C/C(=C\C(=O)N(C)c2ccc(Br)cc2)c2ccccc21,98.2% (inactive)
17,COc1nccc2cc3c(=O)n4c(cc5ccccc54)c(=O)n3c12,93.5% (inactive)
18,CN(C)CCCn1c(=O)c2ccccc2c2cnc3[nH]ccc3c21,5.9% (active)

row,SMILES,growth
1,COc1cc(/C=N/NC(=O)c2cnn3c2NC(c2ccccc2)C3)ccc1OC1CCCC1 (stereo unspecified),40.8% (inactive)
2,COc1cccc(/C=C/C(=O)c2cc3c(N)c(C(=O)Nc4ccccc4)sc3nc2C)c1,16.9% (inactive)
3,O=C(CCl)Nc1ccccc1SCc1cc(Cl)cc2c1OCOC2,49.4% (inactive)
4,COc1ccc(Oc2ccccc2NC(=O)CNC(=O)c2cccc3ccccc23)cc1,-22.8% [5 µM] (active)
5,Cc1cc(O)c(C(C)C)cc1S(=O)(=O)O (tested in a mixture with another compound),84.2% (inactive) and -0.846% (active) and 104% (inactive)
6,C=C(CBr)[C@@H]1CC[C@]2(COC(C)=O)CC[C@]3(C)[C@H](CC[C@@H]4[C@@]5(C)CCCNC(C)(C)[C@@H]5CC[C@]43C)[C@@H]12,-8.09% (active)
7,COc1cccc2c(=O)c3c(sc12)c(N1CCNCC1)nc1ccccc13,-52.2% (active)
8,N/C(=N\N=C\c1cc2ccccc2s1)N/N=C/c1cc2ccccc2s1,94.4% (inactive)
9,COc1cc2c(cc1OCCCCCn1c3ccccc3c3ccccc31)N=C[C@@H]1CCCN1C2=O,-46.7% (active)
10,O=C(OCC1CCCO1)c1ccc([N+](=O)[O-])cc1 (stereo unspecified),102% (inactive)
11,Cc1ccc2c(c1)sc(-c1ccc(N(C)C)cc1)[n+]2C,-45.4% (active)
12,Cc1nc(NC(=O)NC2CCCCC2)sc1C(=O)NN,172% (inactive)
13,O=C(/C=C/c1ccccc1)Oc1ccc(/C=C/c2cc(OC(=O)/C=C/c3ccccc3)cc(OC(=O)/C=C/c3ccccc3)c2)cc1,93% (inactive)
14,Cn1ncc2c(Nc3ccc(Br)cc3)nc(Nc3ccc(Br)cc3)nc21,69.2% (inactive)
15,Cc1c(N)ccc(-c2ccc(N)c(C)c2S(=O)(=O)O)c1S(=O)(=O)O,94.7% (inactive)
16,CCCCCc1cc[n+](CC(=O)c2ccccc2)cc1,91% (inactive) and 99.9% (inactive)
17,CC(C)Cc1ccc(C(C)C(=O)NCc2c[nH]c3ccc(Cl)cc23)cc1 (stereo unspecified),87.6% (inactive)
18,N#Cc1ccc2c(c1)C(=O)c1c-2n(CCCN)c(=O)c2cc([N+](=O)[O-])ccc12,-91.8% (active)
